sdo1 growth – compounds rescuing growth of sdo1-depleted yeast, bone marrow failure model | S. cerevisiae sdo1-depleted JHY4D growth rescue, OD600 30 h; active compounds read high; pdr5 snq2 efflux-pump mutant strain | z-score at 10 µM | 0.21% of 140,000 active | AID 817;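 active = z-score above 3 at both the 24 hr and the 30 hr optical density reads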
Pyk2 oligo antag – blocks oligomerization of human Pyk2 in cells | z-score (the deposit names both 25 µM and 10 µM) | Q14289 | Q293 cells, Pyk2 FERM NanoBiT luminescence; active compounds read low | 0.83% of 99,000 active | AID 1347419;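 active = Z-score of -3 or lower, scaled per plate to the spread of control and sample wells; inactive = z-score above -3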;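 also: negative z-score means lost luminescence so less FERM oligomerization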
Cav32 inh – inhibitors of human Cav3.2 T-type calcium channel | O95180 | Cav3.2-expressing cells, Fluo-4 calcium fluorescence FDSS; active compounds read low | B-score at 10 µM | 4% of 100,000 active | AID 449739;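 active = single-dose well whose peak fluorescence ratio is a statistical outlier from its plate by either plate-standardised score or position-corrected B-score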
DAT uptake mod – modulates human dopamine transporter uptake under cocaine; B-score at 10 µM; 1.3% of 110,000 active; Q01959; AID 449768; LLC-PK1 hDAT cells, [14C]-dopamine uptake with cocaine IC80; actives deviate in either direction;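 active = Z score or B-score, a plate-position-corrected score, falls beyond the plate's 99.7% confidence bounds, in either direction; inactive = both scores lie inside the 99.7% bounds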
Plk1 PBD FP – blocks phosphopeptide binding to human Plk1 polo box domain. P53350. Plk1 PBD phosphopeptide binding, fluorescence polarization. inhibition, %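 (tested at about 20 µM)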. 0.13% of 97,000 active; in the data active = inhibition above about 34%, passing the limit was not always enough
PLK1 inh – PLK1 (human) kinase inhibition. recombinant PLK1 kinase, TR-FRET peptide phosphorylation. inhibition, % at 10 µM. 0.53% of 97,000 active;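 active = inhibition of 50% or more in the single-concentration screen; inactive = inhibition below 50%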
Hits are given with their value; . = inactive; / = no result shown. Compounds with a hit are over-represented: about 4.7% of the library has one in this group of screens.

SMILES | sdo1 growth | Pyk2 oligo antag | Cav32 inh | DAT uptake mod | Plk1 PBD FP | PLK1 inh
CC(C)(C)C(=O)Nc1nc(=S)ss1 | . | . | -4.99 | . | . | .
COc1ccccc1/C=C/C(=O)c1cc(Br)ccc1OC(=O)c1ccco1 | / | . | -4.5 | 2.6 | . | .
Cc1ccc(-c2nnn(CC(=O)N(CC(=O)NCC3CCCO3)c3ccccc3)n2)o1 (stereo not given) | . | . | . | . | . | .
N/C(=N\OC(=O)N1c2ccccc2Sc2ccccc21)c1ccccc1 | . | / | / | / | / | /
Cc1ccc(C)c(N(CC(=O)NC2CCCC2)C(=O)c2oc(C(C)(C)C)cc2C)c1 | . | . | -4.8 | . | . | .
Cc1ccc(-c2nc(CS(=O)CC(=O)NCc3ccccc3)c(C)o2)cc1 (stereo not given) | . | / | . | . | . | .
CCOc1nc(NC2CCCCC2)nc(NC(C)(C)C)n1 | . | . | -5.33 | . | . | .
CCOc1ccc(/C(O)=C2/C(=O)C(=O)N(c3nc(C)c(C)s3)C2c2ccco2)cc1 (stereo not given) | . | . | -5.68 | . | . | .
CC(NC(=O)NCc1cccnc1)(C(F)(F)F)C(F)(F)F | . | . | . | . | . | .
Cc1ccc(-c2nnc(-n3ncc(C#N)c3N)c3ccccc23)cc1C | . | / | / | / | / | /
COc1ccc(CN(C(=O)Cc2c[nH]c3ccccc23)C(C(=O)NC2CCCCC2)c2ccc(C)o2)cc1 (stereo not given) | . | . | -7.3 | . | . | .
Cc1ccc(C(=O)N/C(=C/c2ccc(F)cc2)C(=O)NCc2ccncc2)cc1 | . | / | / | / | / | /
CC(=O)Nc1nc(-c2ccccc2)nc(C)c1C(C)=O | . | . | . | -8.49 | . | .
CCOC(=O)c1cnn(-c2sc(C(=O)OCC)c(C)c2C(=O)OCC)c1N | / | . | -3.27 | -2.49 | . | .
CCc1ccc(NC(=O)C(C)OC(=O)c2ccc(N3CCCC3)c([N+](=O)[O-])c2)cc1 (stereo not given) | . | / | / | / | / | /
CCCCC(=O)NC1(C(F)(F)F)C(=O)N(CC(C)C)C2=C1C(=O)CC(C)(C)C2 (stereo not given) | . | . | . | . | . | .
Cc1cc(N2CCCC2=O)cc(C)c1S(=O)(=O)NCCOc1ccc(C(C)(C)C)cc1 | . | . | . | -2.8 | . | .
C(=N\N(c1ccccc1)c1ccccc1)/c1ccc(N2CCOCC2)s1 | . | / | / | / | / | /
Cc1c(Cl)cccc1NC(=O)c1nc(C)n(-c2cc(OC(C)C)c(Cl)cc2Cl)n1 | . | . | -12 | . | . | .
CSC1=C(C#N)C(c2ccc(C(C)C)cc2)CC(=O)N1 (stereo not given) | . | / | / | . | . | 66.1
CCOC(=O)c1nnn(CC(=O)Nc2cccc(Cl)c2C)c1C(=O)OCC | . | . | . | . | . | .
CC1CC(C)(C)N2C(=O)C3(Nc4ccccc4S3)c3cccc1c32 (stereo not given) | . | . | -4.7 | . | . | .
COc1cccc(C2c3c(-c4cc(Cl)c(C)cc4O)n[nH]c3C(=O)N2Cc2cccnc2)c1 (stereo not given) | . | -3.7 | . | . | . | .
NC(=O)CSc1nc2scc(-c3ccco3)c2c(=O)n1-c1ccccc1 | . | . | . | . | . | .
CCN(CC)c1ccc(C2C3CCCCC3(O)CCN2CC(=O)N2CCCCC2)cc1 (stereo not given) | . | . | . | -7.85 | . | .
SMILES | sdo1 growth | Pyk2 oligo antag | Cav32 inh | DAT uptake mod | Plk1 PBD FP | PLK1 inh
CCCCN(C)C(=O)C1CCN(Cc2ccc(OCc3ccccc3)cc2)CC1 | . | . | -3.6 | . | . | .
O=C(CCCn1c(=O)[nH]c2cc(Cl)ccc2c1=O)NCCCN1CCCC1 | . | . | / | . | . | .
CCOC(=O)C1CCCN(C(=O)CSc2ccccc2)C1 (stereo not given) | . | / | / | / | / | /
CN(Cc1ccccc1)Cc1nc2c(c(=O)n(C)c(=O)n2C)n1Cc1ccc(F)cc1 | . | . | -4.3 | . | . | .
Cc1cc(C(=O)COC(=O)c2ccc(CO)cc2)c(C)n1CC1COc2ccccc2O1 (stereo not given) | . | / | / | / | / | /
O=C(c1ccc(S(=O)(=O)N2CCCC2)cc1)N1CCN(Cc2ccc3c(c2)OCO3)CC1 | . | . | 3.9 | . | . | .
Cc1ccc(-n2c(C)cc(C(=O)OCC(=O)N(CC(C)C)C3CCS(=O)(=O)C3)c2C)cc1 (stereo not given) | . | . | -8.17 | . | . | .
Cc1cccc2cc(CN(CC3CCCO3)C(=O)c3cnccn3)c(=O)[nH]c12 (stereo not given) | . | . | . | . | . | .
COc1cccc2c1C(=O)c1c(O)c3c(c(O)c1C2=O)C[C@@](O)(C(=O)CO)C[C@@H]3O[C@H]1C[C@H](N)[C@@H](O)[C@H](C)O1 | / | / | -5.6 | . | / | /
CN(C(=O)c1cc(-n2cnnc2)ccc1Cl)c1ccccc1 | . | / | / | / | / | /
C=C(C)COc1ccc(-c2[nH]ncc2Oc2ccccc2OCC)c(O)c1 | . | . | . | . | . | .
O=C1C2CCCCC2C(=O)N1c1ccc(NC2CCCCC2)c([N+](=O)[O-])c1 (stereo not given) | . | / | / | / | / | /
CN(C)S(=O)(=O)c1cccc(C(=O)N(Cc2ccc(F)cc2)Cc2ccco2)c1 | . | . | -4.46 | . | . | .
O=C(OCc1ccc2c(c1)OCO2)c1ccc(S(=O)(=O)N2CCCCC2)cc1 | . | . | . | . | . | .
CC1CCN(S(=O)(=O)c2ccc(NC(=O)Cc3ccccc3)cc2)CC1 | . | . | -5.9 | . | . | .
O=C(O)C1CC=CCC1C(=O)Nc1ccc(N2CCN(Cc3ccccc3)CC2)cc1 (stereo not given) | . | / | / | / | / | /
COC(=O)[C@@]1(Cc2ccc(F)cc2)[C@H]2c3cc(C(=O)N(C)C)n(Cc4ccc(OC(F)(F)F)cc4)c3C[C@H]2CN1C(=O)c1ccccc1 | . | / | / | / | / | /
O=C(CN(Cc1ccccc1F)C(=O)Cn1nnc(-c2cccs2)n1)NC1CCCCC1 | . | . | -6.31 | . | . | .
Cc1cccc(NC(=S)NCc2ccco2)c1C | . | / | / | / | / | /
COc1cccc(C=Nc2cccnc2)c1O | . | / | . | -6.95 | . | .
O=c1cc(O)c2sc3nc(-c4cccnc4)cc(C(F)(F)F)c3c2[nH]1 | . | / | / | / | / | /
CCCC(=O)C1=C(O)C(C(=O)OC)C(C)(C)CC1=Nc1cccc2ccccc12 (stereo not given) | . | . | . | 3.01 | . | .
O=C(CN1CCN(CC(=O)Nc2ccccc2C(F)(F)F)CC1)Nc1ccccc1F | . | . | . | . | . | .
CCOC(=O)C1=C(c2ccccc2)NC(SCC(=O)Nc2cccc(C)c2)=C(C#N)C1c1ccco1 (stereo not given) | . | -4.03 | . | . | . | .
O=C1CSC(c2ccccn2)N1c1ccc2ccccc2c1 (stereo not given) | . | . | . | . | . | .
SMILES | sdo1 growth | Pyk2 oligo antag | Cav32 inh | DAT uptake mod | Plk1 PBD FP | PLK1 inh
CC(C)CN(CC(C)C)C(=O)Cc1coc2ccc3ccccc3c12 | . | . | -4.86 | . | . | .
CCOCC(=O)Nc1nnc(SCCOC)s1 | . | . | . | . | . | 51.5
COC(=O)Cc1ccc(NC(=S)N2CCN(c3ccc(F)cc3)CC2)cc1 | . | / | / | / | / | /
Cc1ccc(NC(=O)CS(=O)Cc2nc(-c3ccc(C)cc3)oc2C)cc1 (stereo not given) | . | / | -4.57 | . | . | .
COCC(=O)Nc1sc2c(c1C(=O)OC)CCCC2 | . | . | . | . | . | .
OC1CCN(c2c3c(nc4cc(-c5ccc(F)cc5)nn24)CCC3)CC1 | . | . | . | . | . | .
Cc1ccc2sc(NC(=O)CSc3nc(C)cc(C)c3C#N)nc2c1 | . | . | . | . | . | .
